Source: PubChem BioAssay (NCI)
Compounds without any hit were thinned out: in the full panel of roughly 83,000, 20% have a hit.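 Activity criterion: percent growth below 10, measured after cells in 96-well plates were exposed to a single compound concentration for 48 hours.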 Activity calls are given as the source filed them.

These compounds were tested on RXF 393 renal (assay: NCI-60 one-dose screen, 48 h (100 = growth as untreated, 0 = no growth, -100 = all killed)). Details: 10 µM unless noted.
With `CCN1CCN(c2cc(C)nc(N(CCCNc3ccnc4cc(Cl)ccc34)Cc3cccs3)n2)CC1` the growth was -53.8% (active).
In the case of `COC(=O)CCCNc1c(-c2c(O)c(O)cc3c(O)c(-c4c(C)cc5c(-c6nc7ccccn7c6NCCCC(=O)OC)c(O)c(O)cc5c4O)c(C)cc23)nc2ccccn12`, the growth is reported as 32.9% (inactive).
For `Cn1ncc(Cl)c1-c1cc(C(=O)N[C@H](CN)Cc2ccc(F)c(F)c2)oc1Cl`, the growth was -52.6% (active).
In the case of `O=c1[nH]c(N2CCOCC2)nc2scc(-c3ccccc3)c12`, the growth is reported as 97.5% (inactive).
For `Cc1cc2c(-c3nc4ccccn4c3NC3CCCCC3)c(O)c(O)cc2c(O)c1-c1c(C)cc2c(-c3nc4ccccn4c3NC3CCCCC3)c(O)c(O)cc2c1O`, the growth was 39% (inactive).
In the case of `Cc1cc(N2CCCC2)nc(N(CCCNc2ccnc3cc(Cl)ccc23)Cc2ccc3c(c2)OCO3)n1`, the growth is reported as -66.1% (active).
In the case of `[2H]C1([2H])[C@H](C)O[C@H](C)C([2H])([2H])N1c1ccc(NC(=O)c2cccc(-c3ccc(OC(F)(F)F)cc3)c2C)cn1`, the growth is reported as 90% (inactive).
For `Cc1cc2c(-c3nc4ccccn4c3NC34CC5CC(CC(C5)C3)C4)c(O)c(O)cc2c(O)c1-c1c(C)cc2c(-c3nc4ccccn4c3NC34CC5CC(CC(C5)C3)C4)c(O)c(O)cc2c1O`, the growth was 12.2% (inactive).
`CC[C@H](Nc1ncnc2nc[nH]c12)c1nc2cccc(F)c2c(=O)n1-c1ccccc1` was tested, and the growth was 2.02% (active).
With `COC(=O)C1=C(C(=O)OC)C23C=C(C)C1C2=C(C)C1(CC1)[C@@](C)(O)C3=O` (stereo partly drawn) the growth was -64.4% (active).
For `c1ccc2c(c1)CCN(NCCN1CCCC1)C2`, the growth was 99.9% (inactive).
`Cc1cc(N(CCNc2ccnc3cc(Cl)ccc23)Cc2cccs2)nc(Cl)n1` was tested, and the growth was -63.3% (active).
In the case of `COc1cc(-c2nc(C(=O)Nc3ccc(C)cc3)nn2-c2ccc(F)c(F)c2)cc(OC)c1OC`, the growth is reported as 116% (inactive).
`O=C(Cn1c(=O)ccn(CCCCCCCCOc2ccc(Br)cc2)c1=O)Nc1ccc(Oc2ccc(Cl)cc2)cc1` was tested, and the growth was 79.8% (inactive).
`Cc1ccc(-c2cc3c(SCC(=O)Nc4cc(C(F)(F)F)ccc4Cl)nccn3n2)cc1` was tested, and the growth was 13.5% (inactive).
In the case of `COc1ccc(C(=O)c2cc(OC)c(OC)c(OC)c2)cc1/C=C/C(=O)c1ccc(F)cc1`, the growth is reported as 88.3% (inactive).
In the case of `CC(C)=CCc1cc2c(cc1O)C1=C(C(=O)C3=C(C1=O)S(=O)(=O)CCN3)C(C=C(C)C)O2` (stereo not drawn), the growth is reported as -76.2% (active).
In the case of `CN1CCN(c2nc(NCCNc3ccnc4cc(Cl)ccc34)c3ccccc3n2)CC1`, the growth is reported as -35.8% (active).
`N#Cc1cc2[nH]c3ccc(OC(F)(F)F)cc3c2oc1=O` was tested, and the growth was 76.8% (inactive).
`CCN1CCN(CCCN(C[C@H]2Cc3ccccc3CN2)[C@H]2CCCc3cccnc32)CC1` was tested, and the growth was 93.8% (inactive).
With `Clc1ccc2c(NCCCNCc3ccc4c(c3)OCO4)ccnc2c1` the growth was 19% (inactive).
In the case of `Cc1cc(N2CCOCC2)nc(N(CCNc2ccnc3cc(Cl)ccc23)Cc2cccs2)n1`, the growth is reported as -46.5% (active).
With `CCN1CCN(c2cc(C)nc(N(CCCNc3ccnc4cc(Cl)ccc34)Cc3ccc4c(c3)OCO4)n2)CC1` the growth was -59% (active).
With `COc1cc(-c2cc(-c3ccc(Nc4ccnc5cc(Cl)ccc45)cc3)nc(N3CCOCC3)n2)cc(OC)c1OC` the growth was -8.41% (active).
In the case of `COC(=O)C1CCc2sc3ncnc(Nc4cn[nH]c4C(=O)Nc4ccc(CN5CCN(C)CC5)cc4)c3c21` (stereo not drawn), the growth is reported as -78.9% (active).
In the case of `CCN1CCN(c2nc(C)cc(N(CCNc3ccnc4cc(Cl)ccc34)Cc3ccc4c(c3)OCO4)n2)CC1`, the growth is reported as -54.6% (active).
In the case of `N#CC(C#N)=NO`, the growth is reported as 105% (inactive).
`C=CC(=O)N(C)[C@H]1C[C@H]2OC(C)(C1OC)n1c3ccccc3c3c4c(c5c6ccccc6n2c5c31)C(=O)NC4` (stereo partly drawn) was tested, and the growth was -90.1% (active).
For `Cc1ccc(NC(=O)NC(=O)CSc2nc3ccccc3nc2C)cc1`, the growth was 90.4% (inactive).
For `C=CCn1c(=O)c2cnc(Nc3ccc(N4CCN(C)CC4)cc3)nc2n1-c1cccc(C(C)(C)O)n1`, the growth was -27.1% (active).
With `Clc1ccc2c(NCCNc3nc(N4CCCC4)nc4ccccc34)ccnc2c1` the growth was -56.9% (active).
For `Clc1ccc(/C=C/c2cc(N3CCOCC3)c3cc(Cl)c(Cl)cc3n2)cc1`, the growth was 81.1% (inactive).
In the case of `Nc1ncnc2c1ccn2-c1cccc(NC(=O)c2ccc(N3CCOCC3)c(C(F)(F)F)c2)c1`, the growth is reported as 19.4% (inactive).
With `CC12O[C@H](C[C@@H](OC(=O)CCC(=O)O)[C@H]1O)n1c3ccccc3c3c4c(c5c6ccccc6n2c5c31)C(=O)NC4=O` the growth was -3.02% (active).

The compounds below were run on SF-268 CNS in the same assay as above. Details: 10 µM unless noted.
For `C=CCC(=O)N[C@H](/C=C/C(=O)O)Cc1ccc(-c2cc(Cl)cc(Cl)c2)cc1`, the growth was 98.7% (inactive).
With `CCN1CCN(c2cc(C)nc(N(CCCNc3ccnc4cc(Cl)ccc34)Cc3cccs3)n2)CC1` the growth was 7.31% (active).
For `COC(=O)CCCNc1c(-c2c(O)c(O)cc3c(O)c(-c4c(C)cc5c(-c6nc7ccccn7c6NCCCC(=O)OC)c(O)c(O)cc5c4O)c(C)cc23)nc2ccccn12`, the growth was 25.3% (inactive).
For `Cn1ncc(Cl)c1-c1cc(C(=O)N[C@H](CN)Cc2ccc(F)c(F)c2)oc1Cl`, the growth was 23.1% (inactive).
With `O=c1[nH]c(N2CCOCC2)nc2scc(-c3ccccc3)c12` the growth was 89.4% (inactive).
`Cc1cc2c(-c3nc4ccccn4c3NC3CCCCC3)c(O)c(O)cc2c(O)c1-c1c(C)cc2c(-c3nc4ccccn4c3NC3CCCCC3)c(O)c(O)cc2c1O` was tested, and the growth was 38.2% (inactive).
In the case of `CC(C)C1CCC(C)C(C2(C#N)C(N)=NC(N)=C2C#N)C1=O` (stereo not drawn), the growth is reported as 97.3% (inactive).
In the case of `Cc1cc(N2CCCC2)nc(N(CCCNc2ccnc3cc(Cl)ccc23)Cc2ccc3c(c2)OCO3)n1`, the growth is reported as 31.2% (inactive).
With `[2H]C1([2H])[C@H](C)O[C@H](C)C([2H])([2H])N1c1ccc(NC(=O)c2cccc(-c3ccc(OC(F)(F)F)cc3)c2C)cn1` the growth was 71.6% (inactive).
In the case of `Cc1cc2c(-c3nc4ccccn4c3NC34CC5CC(CC(C5)C3)C4)c(O)c(O)cc2c(O)c1-c1c(C)cc2c(-c3nc4ccccn4c3NC34CC5CC(CC(C5)C3)C4)c(O)c(O)cc2c1O`, the growth is reported as 17% (inactive).
In the case of `CC[C@H](Nc1ncnc2nc[nH]c12)c1nc2cccc(F)c2c(=O)n1-c1ccccc1`, the growth is reported as 71% (inactive).
For `COC(=O)C1=C(C(=O)OC)C23C=C(C)C1C2=C(C)C1(CC1)[C@@](C)(O)C3=O` (stereo partly drawn), the growth was 7.19% (active).
For `c1ccc2c(c1)CCN(NCCN1CCCC1)C2`, the growth was 96.6% (inactive).
In the case of `Cc1cc(N(CCNc2ccnc3cc(Cl)ccc23)Cc2cccs2)nc(Cl)n1`, the growth is reported as 19.3% (inactive).
For `COc1cc(-c2nc(C(=O)Nc3ccc(C)cc3)nn2-c2ccc(F)c(F)c2)cc(OC)c1OC`, the growth was 89.2% (inactive).
With `O=C(Cn1c(=O)ccn(CCCCCCCCOc2ccc(Br)cc2)c1=O)Nc1ccc(Oc2ccc(Cl)cc2)cc1` the growth was 71.1% (inactive).
With `Cc1ccc(-c2cc3c(SCC(=O)Nc4cc(C(F)(F)F)ccc4Cl)nccn3n2)cc1` the growth was 56.5% (inactive).
With `CCCc1cc2cc(-n3nc(C)c4c3CC(C)(C)CC4=O)cc(NC3CCC(O)CC3)c2c(=O)[nH]1` (stereo not drawn) the growth was 50.2% (inactive).
For `COc1ccc(C(=O)c2cc(OC)c(OC)c(OC)c2)cc1/C=C/C(=O)c1ccc(F)cc1`, the growth was 77% (inactive).
`CC(C)=CCc1cc2c(cc1O)C1=C(C(=O)C3=C(C1=O)S(=O)(=O)CCN3)C(C=C(C)C)O2` (stereo not drawn) was tested, and the growth was -0.0427% (active).
For `CN1CCN(c2nc(NCCNc3ccnc4cc(Cl)ccc34)c3ccccc3n2)CC1`, the growth was 32.6% (inactive).
With `COc1ccc(CCCc2c3[n+](cc4c(OC)c(OC)ccc24)CCc2cc4c(cc2-3)OCO4)cc1` the growth was 63% (inactive).
`N#Cc1cc2[nH]c3ccc(OC(F)(F)F)cc3c2oc1=O` was tested, and the growth was 75.5% (inactive).
`CCN1CCN(CCCN(C[C@H]2Cc3ccccc3CN2)[C@H]2CCCc3cccnc32)CC1` was tested, and the growth was 75.9% (inactive).
For `Clc1ccc2c(NCCCNCc3ccc4c(c3)OCO4)ccnc2c1`, the growth was 62% (inactive).
With `Cc1cc(N2CCOCC2)nc(N(CCNc2ccnc3cc(Cl)ccc23)Cc2cccs2)n1` the growth was 43.8% (inactive).
In the case of `CCN1CCN(c2cc(C)nc(N(CCCNc3ccnc4cc(Cl)ccc34)Cc3ccc4c(c3)OCO4)n2)CC1`, the growth is reported as -0.704% (active).
`COc1cc(-c2cc(-c3ccc(Nc4ccnc5cc(Cl)ccc45)cc3)nc(N3CCOCC3)n2)cc(OC)c1OC` was tested, and the growth was 11.2% (inactive).
In the case of `COC(=O)C1CCc2sc3ncnc(Nc4cn[nH]c4C(=O)Nc4ccc(CN5CCN(C)CC5)cc4)c3c21` (stereo not drawn), the growth is reported as -1.56% (active).
In the case of `CO/C=C/C(=O)c1cc2cnc3c(=N)cc(NC(=O)C(C)C)c([nH]1)c23`, the growth is reported as -47.4% (active).
In the case of `CCN1CCN(c2nc(C)cc(N(CCNc3ccnc4cc(Cl)ccc34)Cc3ccc4c(c3)OCO4)n2)CC1`, the growth is reported as 30.7% (inactive).
For `N#CC(C#N)=NO`, the growth was 100% (inactive).
`C=CC(=O)N(C)[C@H]1C[C@H]2OC(C)(C1OC)n1c3ccccc3c3c4c(c5c6ccccc6n2c5c31)C(=O)NC4` (stereo partly drawn) was tested, and the growth was 6.45% (active).
In the case of `Cc1ccc(NC(=O)NC(=O)CSc2nc3ccccc3nc2C)cc1`, the growth is reported as 86.5% (inactive).
For `C=CCn1c(=O)c2cnc(Nc3ccc(N4CCN(C)CC4)cc3)nc2n1-c1cccc(C(C)(C)O)n1`, the growth was 30.7% (inactive).
For `Clc1ccc2c(NCCNc3nc(N4CCCC4)nc4ccccc34)ccnc2c1`, the growth was 16.2% (inactive).
`Clc1ccc(/C=C/c2cc(N3CCOCC3)c3cc(Cl)c(Cl)cc3n2)cc1` was tested, and the growth was 58% (inactive).
`Nc1ncnc2c1ccn2-c1cccc(NC(=O)c2ccc(N3CCOCC3)c(C(F)(F)F)c2)c1` was tested, and the growth was 55% (inactive).
In the case of `CC12O[C@H](C[C@@H](OC(=O)CCC(=O)O)[C@H]1O)n1c3ccccc3c3c4c(c5c6ccccc6n2c5c31)C(=O)NC4=O`, the growth is reported as 46.4% (inactive).
